TMEM16A act: mouse TMEM16A channel activation, primary screen. Q8BHY3. HEK293 TMEM16A/YFP-H148Q/I152L, iodide quench fluorescence; stronger effect = lower value. B-score at 10 µM. 340,000 tested, 0.3% active;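 active = fluorescence-ratio B-score plate-corrected deviation score at least 3 library SD below zero, with starting fluorescence score within 5 deviations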;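 note: channel opened by trigger with iodide after compound preincubation; score built on the fluorescence ratio of max minus min over baseline; more negative score means more quench and so TMEM16A activation or potentiation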
KCNK9 block: blocks the human KCNK9 two-pore domain potassium channel | HEK293 KCNK9, FluxOR thallium flux fluorescence; stronger effect = lower value | B-score at 10 µM | 310,000 tested, 1.2% active | AID 488922;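 active = ratio B-score over 3 SD below the library mean, with starting fluorescence within 5 SD of its mean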;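 note: negative B-score means less thallium flux so channel inhibition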
KCNK3 inh: human KCNK3 channel inhibition, primary screen; O14649; CHO-KCNK3 thallium flux, FluxOR fluorescence; stronger effect = lower value; B-score at 10 µM; 340,000 tested, 0.84% active; AID 602410;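 active = B-score under library mean minus 4 SD, starting fluorescence ratio at most library mean plus 5 SD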;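 note: more negative B-score means stronger inhibition of thallium flux through KCNK3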
Target sequence (O14649 whole entry, looked up): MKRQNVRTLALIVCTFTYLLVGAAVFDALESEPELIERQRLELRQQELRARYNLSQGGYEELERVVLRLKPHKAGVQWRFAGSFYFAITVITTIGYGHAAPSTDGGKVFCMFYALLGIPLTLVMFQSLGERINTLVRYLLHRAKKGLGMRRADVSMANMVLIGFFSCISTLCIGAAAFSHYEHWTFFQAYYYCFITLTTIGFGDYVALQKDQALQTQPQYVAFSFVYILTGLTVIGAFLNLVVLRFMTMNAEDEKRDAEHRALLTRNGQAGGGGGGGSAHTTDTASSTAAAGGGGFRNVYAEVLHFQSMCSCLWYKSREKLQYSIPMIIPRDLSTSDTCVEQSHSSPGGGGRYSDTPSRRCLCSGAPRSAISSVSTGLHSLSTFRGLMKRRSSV
Kir21 block: Kir2.1 (mouse) channel inhibition; 310,000 tested, 0.85% active; AID 1672; B-score at 10 µM; HEK293-Kir2.1, FluxOR thallium flux fluorescence; stronger effect = lower value;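 active = fluorescence ratio B-score at or below minus 3 SD of library scores, with starting-brightness B-score within 2 SD, cut at about -4.2 in these data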;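 note: channel flux triggered by added potassium and thallium sulfate stimulus; B-score of peak minus minimum fluorescence over baseline after thallium stimulus; more negative B-score means stronger Kir2.1 block with less thallium influx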
ANO1 block: mouse TMEM16A channel inhibition, primary screen; AID 588511; HEK293 TMEM16A/YFP iodide influx fluorescence, ionomycin; Q8BHY3; 310,000 tested, 1.2% active; normalized B-score (activity score, 25-100; higher = stronger inhibition) at 10 µM;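 active = ratio plate-corrected score three or more library SD toward inhibition, starting fluorescence score within five deviations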;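 note: score derived from kinetic fluorescence span divided by baseline fluorescence per well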
An asterisk follows results filed as active. Most compounds without a hit are left out; they make up all but 3.5% or so of the library.

`COc1ccc(S(=O)(=O)CCC(=O)N2c3ccccc3CC2C)cc1` (configuration not stated) gave TMEM16A act inactive, KCNK9 block inactive, KCNK3 inh inactive, Kir21 block -4.6* and ANO1 block inactive.
For Cc1cccc(C(=O)NNC(=O)c2ccccc2)c1 the results were TMEM16A act inactive, KCNK9 block inactive, KCNK3 inh inactive, Kir21 block 0.02 and ANO1 block inactive.
`O=C(CSc1nc2ccccc2o1)Nc1ccccc1N1CCOCC1` gave TMEM16A act inactive, KCNK9 block inactive, KCNK3 inh inactive, Kir21 block -8.8* and ANO1 block inactive.
For O=C(NCc1ncc(C(F)(F)F)cc1Cl)Nc1ccccc1 the results were TMEM16A act inactive, KCNK9 block inactive, KCNK3 inh inactive, Kir21 block 0.88 and ANO1 block inactive.
For Cc1ccc(Cl)cc1NC(=O)c1cc2ccccc2cc1O the results were TMEM16A act inactive, KCNK9 block inactive, KCNK3 inh inactive, Kir21 block -0.55 and ANO1 block inactive.
Screening CC(NC(=O)Cn1ncc(Cl)c(Cl)c1=O)C12CC3CC(CC(C3)C1)C2 (configuration not stated) returned TMEM16A act inactive, KCNK9 block inactive, KCNK3 inh inactive, Kir21 block -0.6 and ANO1 block 100*.
For CC(C)CN(CC(C)C)C(=O)COn1nnc2ccc(S(=O)(=O)N3CCOCC3)cc21 the results were TMEM16A act inactive and KCNK3 inh inactive.
Screening ON1C(c2ccc(Cl)cc2Cl)N(O)[C@H]2CCCC[C@H]21 (some centres not stated) returned TMEM16A act inactive, KCNK9 block inactive, KCNK3 inh inactive, Kir21 block -0.31 and ANO1 block 100*.
For COc1cc(OC)c(NS(=O)(=O)c2cc(Br)cnc2N)cc1Cl the results were TMEM16A act inactive, KCNK9 block inactive, KCNK3 inh inactive, Kir21 block -5.8* and ANO1 block inactive.
Screening OC(CNC1Cc2ccccc2C1)COc1ccc(Cl)cc1 (configuration not stated) returned TMEM16A act inactive, KCNK9 block inactive, KCNK3 inh inactive, Kir21 block -4.2* and ANO1 block inactive.
For O=C(Nc1ccccc1)C1=C[C@@H](C2CCCCC2)C[C@@H](OCc2ccc(CO)cc2)O1 the results were TMEM16A act inactive, KCNK9 block -7.1*, KCNK3 inh inactive, Kir21 block -0.02 and ANO1 block inactive.
CC1CN(c2nc3ccccc3nc2NS(=O)(=O)c2ccccc2)CC(C)O1 (configuration not stated) was read as TMEM16A act inactive and KCNK3 inh inactive.
For CCOc1ccc(S(=O)(=O)NCc2ccncc2)cc1 the results were TMEM16A act inactive, KCNK9 block inactive, KCNK3 inh inactive, Kir21 block 0.75 and ANO1 block 25*.
`O=C(/C=C/c1ccc(Cl)cc1Cl)NCCSc1ccccc1` gave TMEM16A act inactive, KCNK9 block inactive, KCNK3 inh inactive, Kir21 block 0.03 and ANO1 block 25*.
C=CCOc1ccc(CN(C)C(=O)CNC(=O)c2ccc(-c3ccccc3)cc2)cc1 was read as TMEM16A act inactive, KCNK9 block inactive, KCNK3 inh inactive, Kir21 block 2.5 and ANO1 block 25*.
COc1ccccc1NC(=O)C(C)OC(=O)COc1cccc2c1OC(C)(C)C2 (configuration not stated) was read as TMEM16A act inactive, KCNK9 block inactive, KCNK3 inh inactive, Kir21 block -4.6* and ANO1 block inactive.
`CCN(CC)CCNCC(O)(c1ccc(Cl)cc1)c1ccc(Cl)cc1` gave TMEM16A act inactive, KCNK9 block inactive, KCNK3 inh inactive, Kir21 block -5.6* and ANO1 block inactive.
For CC(C)CC1NC(=O)N(CC(=O)Nc2ccccc2-c2ccccc2)C1=O (configuration not stated) the results were TMEM16A act inactive, KCNK9 block inactive, KCNK3 inh inactive, Kir21 block -1.5 and ANO1 block inactive.
`CCc1ccc([C@@H]2CC=C(C(=O)O)[C@H](c3ccc(Cl)cc3)N2S(=O)(=O)c2ccc(C)cc2)cc1` gave TMEM16A act inactive, KCNK3 inh inactive and ANO1 block 100*.
For O=C(Nc1ncc([N+](=O)[O-])s1)c1ccc2c(c1)OCO2 the results were TMEM16A act inactive, KCNK9 block inactive, KCNK3 inh inactive, Kir21 block 0.54 and ANO1 block 100*.
`C/C(=N\NC(=O)C1=NNC(=O)C1C)c1cccs1` (configuration not stated) gave TMEM16A act inactive, KCNK9 block inactive, KCNK3 inh inactive, Kir21 block -1.5 and ANO1 block inactive.
CC(=O)C1=C(C)NC(SCC(=O)c2ccc(Cl)cc2)=C(C#N)C1c1ccco1 (configuration not stated) was read as TMEM16A act inactive, KCNK9 block -15*, KCNK3 inh inactive, Kir21 block -1.1 and ANO1 block inactive.
`CC(C)(C)C1CCC(=O)N(CCOc2ccccc2)CC1` (configuration not stated) gave TMEM16A act inactive, KCNK9 block inactive, KCNK3 inh inactive, Kir21 block -5.6* and ANO1 block inactive.
For Cc1nc2cc(-c3ccc(Cl)cc3)nn2c(NCCN(C)C)c1C the results were TMEM16A act inactive, KCNK9 block inactive, KCNK3 inh inactive, Kir21 block -4.6* and ANO1 block inactive.
`COc1ccc(CNC(=O)COC(=O)c2ccc(Br)o2)cc1` gave TMEM16A act inactive and KCNK3 inh inactive.
`C#CCOCCOCCOCCNc1nc(N2CCN(C(=O)CCCCCCCCCCNC(=O)[C@H](CCCCN)n3cc(C)nn3)CC2)nc(N2CCN(C(=O)CCCCCCCCCCNC(=O)[C@@H]([C@H](C)CC)n3cc(CCCCCN)nn3)CC2)n1` gave TMEM16A act -18*, KCNK3 inh inactive and ANO1 block 25*.
Screening CN(C(=O)Cn1cccc1C1=NC(c2ccccc2)CO1)c1ccccc1 (configuration not stated) returned TMEM16A act inactive, KCNK9 block inactive, KCNK3 inh inactive, Kir21 block -4.7* and ANO1 block inactive.
`CCc1ccc(-c2cc(C)no2)cc1S(=O)(=O)N1CCN(c2ccc(C(C)=O)cc2)CC1` gave TMEM16A act inactive, KCNK9 block inactive, KCNK3 inh inactive, Kir21 block -0.18 and ANO1 block inactive.
CN(C(=O)Nc1ccccc1)C1CCCCC1 was read as TMEM16A act inactive, KCNK9 block inactive, KCNK3 inh inactive, Kir21 block 0.5 and ANO1 block inactive.
`COC(=O)c1cccc(Nc2ncnc3ccc(C)cc23)c1` gave TMEM16A act inactive, KCNK9 block inactive, KCNK3 inh inactive, Kir21 block -0.01 and ANO1 block inactive.

High-throughput results: PubChem, Johns Hopkins Ion Channel Center
